The list is not random: actives were taken first. Their share in the collection is about 3.8%.
Nrf2 activator: Nrf2 pathway activation. AREc32 ARE-luciferase reporter (MCF7-derived line), luminescence, 24 h. Potency, µM (top dose mostly 46.1 µM), inactives show at the highest dose activation, hits mostly activators. actives 0.31% (n = 410,000); further: % of control where 0% means no effect; nearly all actives have a fitted effect of over 65% in size
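AREc32 cells carrying an ARE-driven firefly luciferase, 1000 cells/well in OPTI-MEM with 5% FBS, dosed after overnight attachment and incubated 24 hr at 37 deg C. Steady-Glo luminescence read after 30 min at RT.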
ELG1 DNA repair: inhibitors of ELG1-dependent DNA repair in HEK293T cells; HEK293T ELG1-luciferase reporter, luminescence, 16 h; DNA damage induced by 5-fluorouridine; actives 2.3% (n = 330,000); Potency, µM (highest dose often 46.1 µM), without a hit: top-dose activity change, negative = inhibition, most hits filed as inhibitors; AID 504467; further: on the % scale 0 is the no-effect control and ±100 the full control effect; nearly all actives have a fitted effect of over 55% in size
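Luminescence from the luciferase reporter, measured 30 min after ONE-Glo reagent at room temperature, was the read-out. Beforehand, 2,000 cells per well were exposed for 16 hr at 37 °C to 5-fluorouridine together with compound or vehicle.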
A549 viability: kills or reduces viability of A549 cells in Nrf2 counter-screen; A549 ARE-Fluc cells, CellTiter-Fluor viability, 18-24 h; Potency, µM (highest dose often 46 µM), inactives show at the top dose activity change, negative = cytotoxicity, actives largely listed as inhibitors; actives 0.16% (n = 390,000); AID 504648; further: on the % scale 0 is the no-effect control and ±100 the full control effect
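A549 ARE_Fluc cells in 5% FBS OPTI-MEM were exposed to compounds in concentration-response for 18-24 h at 37 deg C. Viability was read by CellTiter-Fluor fluorescence (Ex 405/Em 525) after 30 min, before the luciferase read.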
IDH1 R132H inh: human IDH1 R132H inhibition | O75874 | IDH1-R132H enzyme, NADPH consumption, diaphorase/resazurin fluorescence | Potency, µM (highest dose often 76.6 µM), without a hit: at the top dose activity change, negative = inhibition, most hits filed as inhibitors | actives 0.093% (n = 390,000) | AID 602179; further: on the % scale 0 is the no-effect control and ±100 the full control effect; nearly all actives have a fitted effect of over 65% in size
Target sequence (O75874 whole entry R132H, stated change not applied): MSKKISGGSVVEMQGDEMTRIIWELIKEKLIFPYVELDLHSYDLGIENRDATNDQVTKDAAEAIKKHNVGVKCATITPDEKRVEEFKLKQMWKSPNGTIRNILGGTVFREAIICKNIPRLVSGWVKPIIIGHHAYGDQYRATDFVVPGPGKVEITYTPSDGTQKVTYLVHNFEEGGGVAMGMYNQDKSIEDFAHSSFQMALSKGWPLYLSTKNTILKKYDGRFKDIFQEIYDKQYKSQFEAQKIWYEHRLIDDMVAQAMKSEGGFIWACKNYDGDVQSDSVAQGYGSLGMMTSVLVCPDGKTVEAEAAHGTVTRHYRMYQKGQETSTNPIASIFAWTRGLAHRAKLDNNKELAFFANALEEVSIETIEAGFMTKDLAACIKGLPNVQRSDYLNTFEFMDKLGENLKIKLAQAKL
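IDH1-R132H (0.5 ug/mL) preincubated 30 min with compound, then NADPH (0.016 mM) and alpha-KG (2 mM) added; 80 min at RT, pH 7.5. Remaining NADPH coupled via diaphorase/resazurin to fluorescence (540/590 nm); concentration-response curves normalized to no-enzyme control.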
Nrf2 block: inhibitors of Nrf2 signaling | A549 ARE-Fluc reporter, luciferase luminescence, 18-24 h | Potency, µM (doses to about 46 µM), for inactives: at the top dose activity change, negative = inhibition, actives largely listed as inhibitors | actives 2.1% (n = 360,000) | AID 504444; further: on the % scale 0 is the no-effect control and ±100 the full control effect; nearly all actives have a fitted effect of over 60% in size
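A549 ARE_Fluc cells (5000/well, 5% FBS OPTI-MEM) pre-incubated 2 h, then treated with compounds 18-24 h at 37C/5% CO2 in concentration-response. CellTiter-Fluor viability read first; BugLite luciferase luminescence after 15 min at room temperature gives Nrf2 activity.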
* hit, by the source's call; u = inconclusive; x = no result given; [ ] = remark or other dose. The call rests on the fitted dose curve; in most records, active means well fitted curve in the direction sought with a large enough effect; inconclusive means small, poorly fitted or top-dose-only effect, or another doubt; inactive means no such curve, though single readings can be large; an effect the other way counts as inactive or inconclusive. Potency means the concentration at half of the fitted maximal effect.

SMILES | Nrf2 activator | ELG1 DNA repair | A549 viability | IDH1 R132H inh | Nrf2 block
O=C(CN1C(=O)NC2(CCc3ccccc32)C1=O)Nc1ccc(Cl)cc1F (stereo not drawn) | 3% | x | x | 1% | x
C[C@H](CO)N1C[C@H](C)[C@@H](CN(C)S(=O)(=O)c2ccc(F)cc2)Oc2ccc(NC(=O)Nc3ccc(C(F)(F)F)cc3)cc2C1=O | -1% | 21µM* | -16% | 11% | u
COc1cccc(/C=C/C(=O)OCC(=O)Nc2nnc(-c3ccccc3)o2)c1 | 3% | -3% | 0% | 0% | -3%
C=CCn1cc(C(=O)NCCCOCC)c(=O)c2cc(S(=O)(=O)N(CC)CC)ccc21 | 2% | 18µM* | 12% | 5% | u
N#CCc1ccc(NC(=O)c2ccc(S(=O)(=O)N3CCCC3)cc2)cc1 | 4% | 21µM* | 3% | -2% | -23%
Cc1cccc(C)c1N/C=C/c1onc(C)c1[N+](=O)[O-] | 0% | x | 3% | 0% | -10%
COc1ccc(Cc2c(-c3ccccc3)nc3c4ccccc4ccn23)c(C)c1 | 5µM* | x | x | x | x
COc1cccc(CN2C(=O)C3(SCC(=O)N3c3ccc(F)cc3)c3ccccc32)c1 (stereo not drawn) | 8% | x | 6% | 9% | u
O=S(=O)(c1ccc(Oc2ncnc3scc(-c4ccccc4)c23)cc1)N1CCOCC1 | 4% | u | -5% | -5% | 16µM*
COC(=O)Nc1ccc(S(=O)(=O)N2CCCC(C(=O)N3CCCCCC3)C2)cc1 (stereo not drawn) | -1% | u | 0% | -4% | u
COc1ccc(CCN(Cc2cc3cc(C)cc(C)c3nc2Cl)C(=O)C2CC2)cc1 | -1% | u | -21% | 2% | 16µM*
CCN(C(=O)COC(=O)/C=C/c1nc2ccccc2s1)c1c(N)n(Cc2ccccc2)c(=O)[nH]c1=O | 13µM* | x | 9% | 28% | -19%
CCN(C(=O)c1cc2c(=O)[nH]c3ccc(C)cc3c2s1)c1ccc(F)cc1 | 2% | -8% | -6% | -6% | -22%
CN(C(=O)c1cccc(NC(=O)Cc2ccc(NC(=O)C3CCN(C(=O)CCc4ccccc4)CC3)cc2)c1)C1CCC1 | 7% | x | -2% | 10% | -22%
Cc1nnsc1C(=O)NC1CCCc2c1cnn2-c1ccccc1F (stereo not drawn) | 2% | u | -16% | 0% | 2.1µM*
CCS(=O)(=O)c1c(Nc2ccc(F)c(Cl)c2)sc(C(=O)c2ccccc2)c1N | 10% | x | u | -2% | 21µM*
O=S1(=O)C=C(N2CCOCC2)c2ccccc21 | 13µM* | 10% | -5% | 7% | 5%
CC(C)(C)c1ccc(C(=O)Nc2nnc3n2CCS3)cc1 | -1% | x | -13% | 0% | x
CCN(CC(=O)Nc1ccc2c(c1)OCCO2)S(=O)(=O)c1ccc(F)cc1 | 0% | 0% | 0% | -9% | -8%
COc1ccccc1C(=O)Nc1cccc(OCc2cc(=O)n3c(C)csc3n2)c1 | 0% | x | 4% | 25% | -15%
O=C(c1ccc(N2CCCC2=O)cc1)N1CCN(c2ccccc2Cl)CC1 | 0% | u | 8% | -6% | -16%
CCOc1cc(CNC(=O)c2ccc3nc(C(C)C)oc3c2)cc(OCC)c1OCC | 0% | x | 0% | 5% | x
CCOC(=O)c1c(NC(=O)C(=O)N/N=C/c2ccc(O)c(OC)c2)sc2c1CCCCC2 | 4% | 15µM* | -15% | 0% | u
O=C(NC(=S)NNC(=O)c1ccc(Cl)cc1Cl)c1cccnc1 | 4% | -10% | 0% | -3% | 11%
O=C(COC(=O)/C=C/c1ccc(OC(F)F)cc1)NC1CCCCCC1 | 1% | 13% | -1% | 7% | 12%
SMILES | Nrf2 activator | ELG1 DNA repair | A549 viability | IDH1 R132H inh | Nrf2 block
N#CN1CCC(NC(=O)c2cccc(F)c2)CC1 | x | x | -2% | x | 4%
COc1cccc(-c2ccc3ncnc(NCc4cccnc4)c3c2)c1 | -1% | 5.2µM* | 0% | x | u
COC(=O)[C@@]1(Cc2ccc(F)cc2)[C@H]2c3cc(C(=O)N(C)C)n(CCF)c3C[C@H]2CN1C(=O)c1ccccc1 | 1% | x | x | x | x
Fc1ccc(-n2cc(-c3ccccc3)c3c(N4CCOCC4)ncnc32)cc1 | 0% | 21µM* | -15% | 6% | u
COc1ccc(CC(=O)Nc2cc(-c3nc4cccnc4s3)ccc2C)cc1 | 8% | x | 18% | -15% | u
CCOC(=O)c1c(C)[nH]c(C)c1S(=O)(=O)N(C)CC(=O)Nc1ccc(C)c(N(C)C)c1 | -1% | x | 1% | 0% | u
CCc1ccc(Nc2nnc(-n3nc(C)cc3C)c3ccccc23)cc1 | 6% | x | 0% | 10% | 9%
CCCn1c(SCC(=O)N2CCCC2)nc2c1c(=O)n(C)c(=O)n2C | 0% | 0% | -3% | 2% | 1%
COc1ccc(CCNC(=O)c2ccccc2NC(=O)c2ccco2)cc1OC | 2% | 18µM* | 3% | 7% | -17%
Cc1cnc(C(=O)NCc2ccc(Cl)cc2Cl)cn1 | 0% | 10% | 3% | 4% | -5%
CCOC(=O)N1CCN(C(=O)CCNS(=O)(=O)c2ccccc2)CC1 | -1% | 9% | 0% | 6% | 5%
O=C(c1ccco1)N(CCCN1CCOCC1)c1nc(-c2ccc(F)cc2)cs1 | 0% | 9.2µM* | 3% | 6% | -24%
Cc1cc(C)n2nc(C(=O)OCC(=O)N3C(C)CCCC3C)nc2n1 (stereo not drawn) | -1% | 15% | -5% | 1% | 12%
CC(C)OCCCNC(=O)c1ccc2c(c1)NC(=O)c1ccccc1S2 | 3% | -9% | 0% | 2% | 21µM*
CC(C)CC(N)c1csc(Nc2cnccn2)n1 (stereo not drawn) | 3% | x | x | x | x
